Test results: publication PMC5540273 (PLoS ONE, 2017)

test system: MKNK1; conditions: concentration: 1 μM, replicates: in singlicate; n = 1
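Note: KINOMEscan kinase panel screen.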

SMILES | %Inh
Cc1c(Cn2ccn3c(=O)cc(N4CCOCC4)nc23)cccc1C(F)(F)F [GSK2289044] | 0%
Cc1cccc(-c2nc(Nc3ccc4[nH]ncc4c3)c3ccccc3n2)n1 [GW857175] | 0%
COc1cc2nccc(Nc3ccc(NC(=O)c4ccc(C)cc4)c(O)c3)c2cc1OC.Cl [GW440132] | 0%
Cn1ccc2ncnc(Oc3cccc(C(=O)Nc4ccccc4)c3)c21 | 12%
Cc1csc(-c2nc(Nc3ccncc3)c3ccccc3n2)n1 [GW869640] | 0%
Clc1cc(Cl)cc(Nc2ccnc(Nc3cc(Cl)cc(Cl)c3)n2)c1 [GSK175726] | 5%
Cl.c1ccc(-c2n[nH]cc2-c2ccnc(-c3ccc(CN4CCOCC4)cc3)c2)nc1 [GW776245] | 1%
O=C(O)COc1ncnc2cc(-c3ccc4[nH]ncc4c3)sc12 | 8%
CC(C)(C)c1ccc(C(=O)Nc2cn3cc(-c4cccnc4)ccc3n2)cc1 | 0%
COc1ccc(C2=C(Nc3cccc(C(=O)O)c3)C(=O)NC2=O)cc1 [SB-390765] | 0%
Cc1cccc(-c2nc(Nc3cccc(C(N)=O)c3)c3ccccc3n2)n1 [GW876019] | 0%
O=C(Nc1n[nH]c2cc(-c3cccc(F)c3F)ccc12)C1CC1 [SB-733894] | 0%
CC(C)(C)c1ccc(C(=O)Nc2cn3cc(Cl)ccc3n2)cc1 | 0%
CC1=C(C(=O)Nc2cc3cn[nH]c3cc2F)C(c2ccc(C(F)(F)F)cc2)CC(=O)N1 (stereo not shown) [GSK429286] | 0%
Fc1cc(Cl)ccc1Nc1ccnc2cc(-c3ccc(CN4CCCCC4)o3)ccc12 [GW560116] | 0%
O=C(Nc1n[nH]c2nc(-c3nccs3)c(Br)cc12)C1CCCC1 [SB-742609] | 31%
COc1cccc(NC(=O)NC2CCN(c3ccnc(Nc4ccc(F)cc4)n3)C2)c1 (stereo not shown) [GSK1379721] | 23%
Cc1cc(NCC(c2ccccc2)c2ccccc2)nc(NCc2ccc(C(F)(F)F)cc2)n1 [GW497681] | 0%

SMILES | %Inh
COC(=O)c1c(-c2ccccc2)c2cc(OC)ccc2c(=O)n1Cc1ccccc1 | 5%
Cn1cncc1-c1ccc2ncnc(Nc3ccc(OCc4ccccc4)cc3)c2c1 [GW320571] | 24%
Cc1ccc(NC(=O)Nc2cc(C(C)(C)C)nn2-c2ccccc2)cc1 [GSK1014915] | 28%
O=C(Nc1n[nH]c2nc(-c3nccs3)c(Br)cc12)C1CC1 [SB-742251] | 59%
O=C1NC(=O)C(N2CCc3ccccc32)=C1c1ccccc1Cl [SB-373598] | 7%
Cl.Oc1ccc(-c2nc(-c3ccccc3)[nH]c2-c2ccncc2)cc1 [SB-428218] | 0%
Fc1cccc(COc2nnc(-c3ccc4c(c3)CCO4)o2)c1 | 0%
CS(=O)(=O)c1ccc(-c2c(-c3ncn[nH]3)sc(N3CCOCC3)c2C#N)cc1 | 0%
Cc1ccc(NC(=O)Nc2cccc(Cl)c2)cc1-c1ccc(C(=O)Nc2ccncc2)cc1 [GSK1398468] | 6%
Cc1cccc(-c2nc(Nc3ccncc3)c3ccccc3n2)n1 [GW855857] | 0%
Cc1cccc(-c2nc(-c3ccc(S(C)(=O)=O)cc3)sc2-c2ccnc(NCCc3ccccc3)c2)c1 | 3%
Cc1nnc(-c2ccc3occ(-c4ccc(S(C)=O)cc4)c3c2)[nH]1 (stereo not shown) | 9%
COc1ccc2nc(-c3cccc(C)n3)nc(Nc3ccncc3)c2c1 [GSK204919] | 0%
O=c1cc(N2CCOCC2)nc2n(Cc3cccc(Cl)c3Cl)ccn12 [GSK2286295] | 7%
COc1ccc(CNC(=O)NC2CCN(c3ccnc(Nc4cc(OC)c(OC)c(OC)c4)n3)C2)cc1 (stereo not shown) [GSK1379748] | 8%
Cn1ccc2ncnc(Oc3ccc(NC(=O)Nc4ccccc4)cc3)c21 | 13%
CCn1c(-c2ccccn2)nc2cnccc21 [SB-736398] | 26%

test system: MKNK2; conditions: concentration: 1 μM, replicates: in singlicate; n = 1

SMILES | %Inh
Cc1c(Cn2ccn3c(=O)cc(N4CCOCC4)nc23)cccc1C(F)(F)F [GSK2289044] | 0%
Cc1cccc(-c2nc(Nc3ccc4[nH]ncc4c3)c3ccccc3n2)n1 [GW857175] | 0%
COc1cc2nccc(Nc3ccc(NC(=O)c4ccc(C)cc4)c(O)c3)c2cc1OC.Cl [GW440132] | 5%
Cn1ccc2ncnc(Oc3cccc(C(=O)Nc4ccccc4)c3)c21 | 11%
Cc1csc(-c2nc(Nc3ccncc3)c3ccccc3n2)n1 [GW869640] | 38%
Clc1cc(Cl)cc(Nc2ccnc(Nc3cc(Cl)cc(Cl)c3)n2)c1 [GSK175726] | 0%
Cl.c1ccc(-c2n[nH]cc2-c2ccnc(-c3ccc(CN4CCOCC4)cc3)c2)nc1 [GW776245] | 0%
O=C(O)COc1ncnc2cc(-c3ccc4[nH]ncc4c3)sc12 | 13%
CC(C)(C)c1ccc(C(=O)Nc2cn3cc(-c4cccnc4)ccc3n2)cc1 | 26%
COc1ccc(C2=C(Nc3cccc(C(=O)O)c3)C(=O)NC2=O)cc1 [SB-390765] | 43%
Cc1cccc(-c2nc(Nc3cccc(C(N)=O)c3)c3ccccc3n2)n1 [GW876019] | 0%
O=C(Nc1n[nH]c2cc(-c3cccc(F)c3F)ccc12)C1CC1 [SB-733894] | 20%
CC(C)(C)c1ccc(C(=O)Nc2cn3cc(Cl)ccc3n2)cc1 | 0%
CC1=C(C(=O)Nc2cc3cn[nH]c3cc2F)C(c2ccc(C(F)(F)F)cc2)CC(=O)N1 (stereo not shown) [GSK429286] | 19%
Fc1cc(Cl)ccc1Nc1ccnc2cc(-c3ccc(CN4CCCCC4)o3)ccc12 [GW560116] | 11%
O=C(Nc1n[nH]c2nc(-c3nccs3)c(Br)cc12)C1CCCC1 [SB-742609] | 31%
COc1cccc(NC(=O)NC2CCN(c3ccnc(Nc4ccc(F)cc4)n3)C2)c1 (stereo not shown) [GSK1379721] | 0%
Cc1cc(NCC(c2ccccc2)c2ccccc2)nc(NCc2ccc(C(F)(F)F)cc2)n1 [GW497681] | 0%

SMILES | %Inh
COC(=O)c1c(-c2ccccc2)c2cc(OC)ccc2c(=O)n1Cc1ccccc1 | 0%
Cn1cncc1-c1ccc2ncnc(Nc3ccc(OCc4ccccc4)cc3)c2c1 [GW320571] | 27%
Cc1ccc(NC(=O)Nc2cc(C(C)(C)C)nn2-c2ccccc2)cc1 [GSK1014915] | 91.9%
O=C(Nc1n[nH]c2nc(-c3nccs3)c(Br)cc12)C1CC1 [SB-742251] | 51%
O=C1NC(=O)C(N2CCc3ccccc32)=C1c1ccccc1Cl [SB-373598] | 0%
Cl.Oc1ccc(-c2nc(-c3ccccc3)[nH]c2-c2ccncc2)cc1 [SB-428218] | 0%
Fc1cccc(COc2nnc(-c3ccc4c(c3)CCO4)o2)c1 | 0%
CS(=O)(=O)c1ccc(-c2c(-c3ncn[nH]3)sc(N3CCOCC3)c2C#N)cc1 | 0%
Cc1ccc(NC(=O)Nc2cccc(Cl)c2)cc1-c1ccc(C(=O)Nc2ccncc2)cc1 [GSK1398468] | 4%
Cc1cccc(-c2nc(Nc3ccncc3)c3ccccc3n2)n1 [GW855857] | 0%
Cc1cccc(-c2nc(-c3ccc(S(C)(=O)=O)cc3)sc2-c2ccnc(NCCc3ccccc3)c2)c1 | 0%
Cc1nnc(-c2ccc3occ(-c4ccc(S(C)=O)cc4)c3c2)[nH]1 (stereo not shown) | 49%
COc1ccc2nc(-c3cccc(C)n3)nc(Nc3ccncc3)c2c1 [GSK204919] | 9%
O=c1cc(N2CCOCC2)nc2n(Cc3cccc(Cl)c3Cl)ccn12 [GSK2286295] | 1%
COc1ccc(CNC(=O)NC2CCN(c3ccnc(Nc4cc(OC)c(OC)c(OC)c4)n3)C2)cc1 (stereo not shown) [GSK1379748] | 30%
Cn1ccc2ncnc(Oc3ccc(NC(=O)Nc4ccccc4)cc3)c21 | 43%
CCn1c(-c2ccccn2)nc2cnccc21 [SB-736398] | 24%
